In the supplement of paper PMC6555819:

test system: VDR:RXRa (NR concentration 270 nM, RXRa partner concentration 90 nM); assay: PBM binding z-score (relative to random genomic background probes); higher = stronger binding; sequences stand for … in GC…GCGATTGACAGCGTAGAATGAAGG
Experimental: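 Protein-binding microarray (Agilent 4x180K custom design, double-stranded 60-nt probes: 5' GC cap, 34-nt variable region, 24-nt constant primer region; full probe sequence given). Purified or IVT nuclear receptor:RXRα heterodimers (3:1 NR:RXRα, mostly 270:90 nM) or homodimers were incubated for 1 h in PBS with 2% milk and no ligand, then detected with Alexa488 antibodies. Fluorescence from o1-orientation probes (~5 replicates averaged) was converted to z-scores against 500 random hg19 background probes. Variable regions are seed direct-repeat (DR0–DR5) sites, all their single-nucleotide variants and half-site ablations.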

Sequence	PBM binding z-score
GCATATAGGTAATACAAGGGGAAAGTCCGATTGT	-0.0932
ACTTACGGGTCAACGAGGTTAAAGCACGCGTATA	7.52
TCTCCTAGGTCAGTTGGTCAGCTAACGAGCTGCC	0.839
GATACAGGGTCAACGCCAGAGTACGCGTATTGAT	4.77
CAAACTAGGCCACGAAAGGTCAAAGTCGAATGAC	4.9
CTCGAAAGGTCGTGCTCAGGTGAGTATACCAAAC	3.39
CTCGAAAGGTCGGTTGAAGTGAGTATACGGATAA	1.23
GCTAGGAGGCCATTTGGGTCACTCAATGACGGGC	1.83
ACTATTAGTCGACTTAGGGCAACCGATACGACGC	-0.299
CAAACTTGGTCACCGGAAGGTCAAAGTCCGCATG	3.88
TTACCAAGGTGAAAGGTCGTCGATGCACGCCTTG	3.09
ATCTCTAGGTCAAGATAGTTCAGTGAATGCAAAT	4.44
CCTGCTAGGTCAAGGTCAGCTAATCTACAGTATG	3.4
AGAACGAGGGCAATGAGTGGATAGCACGGGTGGC	1.49
ACTAGCAGGCCAAGTTTGGGTCACTCACACAAAG	0.806
GATACAGGGTCAGCTAGAGGCCAGTGTATGGAAA	3.43
CCGACTTGGGCAGAAAGGTTACCATACCATCCGG	0.0426
CGAACTAGGTCATGGACAGGACAGTGAATAGTAA	2.3
CGTCAAAGTTCAACTAAGGTAACGAAAAGCACGC	4.64
ATACCAAGGTGATCTTGAGGTCGTTGATACTAAC	3.57

Sequence	PBM binding z-score
CGTCAAAGTTCAATGTAACGTAACAGAAAGCAGC	3.74
ACAGTCAGGTGATGAAGGTAACTCAGGCTATCAT	-0.0524
ATCGCAAGGTCGTGAGGTGAGTATACAGAAAGGC	2.33
TCTATTAGTTGATTAGGGCATCCGAAACAGCGGA	0.719
GCTAGCAGGCCATTTGGGCCACTCAATGACGGGC	-0.859
TAGCCTAGGTCAGGTCGGGCCAGTATACGCTATA	1.03
CGTCCAAGGTCAGCCGGTCAGTGAAAGCGACGTG	3.32
TCTATTAGTTGATTAGGGCAGCCGAAACAGCGGA	0.607
GGAACGAGGGCAAGTTGATAGCAGAGTTTGATGG	0.688
CGTCCAAGGTCAATGCTAGGTCGGTGAAAGCATT	4.11
ACTATTAGTTGACTTAGGGCATCCGATACGACGC	0.439
TGACCAAGGTGAGCTGAGGTCGTTGATCCAACTC	3.9
AGTGAAAGTTCATCTAGGTAACGTAAGATATGCT	4.97
AGAATGAGGTTATTAAGATCAGGGATTTGCGGTC	2.6
TCTATTAGTTGATAAGGGCAACCGAAACAGCGGA	0.713
CCGAGTAGGTTATGGGGCATTCCGGCAACGGTGA	-0.216
GCTAGTCGGTCAGTAAAAGGTCACACACCGGTCG	4.18
ATCTCTAGGTAAGACTCCGTTCAGTGAAGAACGC	0.0228
TCTAGTTGGGCACGGAGGTCACACACGACGGGTA	4.08
ATCTCTAGGTAAAGATACTTCAGTGAATGCAAAT	0.244
